Among the data in PubChem BioAssay are composite z-score values, retold here.

For the experiment, the target named is Follistatin (Homo sapiens) (UniProt P19883). Description: FST protein binding to printed compounds – biochemical, small-molecule microarray, 635/667 nm fluorescence, primary screen (AID 1132). Particulars: 635 nm fluorescence, higher = more signal.
Sequence of Follistatin (Homo sapiens) (P19883 whole entry, looked up): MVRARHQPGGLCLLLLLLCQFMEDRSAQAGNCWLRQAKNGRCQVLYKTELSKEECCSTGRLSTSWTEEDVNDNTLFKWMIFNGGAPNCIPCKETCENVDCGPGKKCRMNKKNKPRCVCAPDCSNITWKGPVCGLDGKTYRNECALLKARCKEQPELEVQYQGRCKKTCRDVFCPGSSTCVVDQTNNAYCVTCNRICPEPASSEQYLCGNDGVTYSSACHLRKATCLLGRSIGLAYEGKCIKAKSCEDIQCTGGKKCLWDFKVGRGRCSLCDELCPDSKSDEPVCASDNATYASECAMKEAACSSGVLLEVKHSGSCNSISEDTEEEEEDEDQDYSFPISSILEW
Molecule `CC[C@H]1C2=C3C(CC[C@H]4C(OCc5ccc(F)cc5C(F)(F)F)OC[C@](C)([C@@H]34)N(C(=O)OC(C)(C)C)C2)C(COC)C1COC` (stereo not given in full) had a composite z-score of -0.0566.
For the molecule `CC(C)N1C(=O)C[C@@](C(=O)NCCCN(C)C)(c2ccc([N+](=O)[O-])cc2)[C@H]1c1ccc(CO)cc1`, the composite z-score was 0.316.
As for `NC(=O)NCC#Cc1ccc2c(c1)[C@]1(C(=O)N2)[C@H](C(=O)NC[C@H](O)c2ccccc2)[C@H]2C(=O)O[C@H](c3ccccc3)[C@H](c3ccccc3)N2[C@@H]1c1ccc(OCCO)cc1`, the composite z-score worked out at 1.29.
Take `Cc1ccccc1C(O)C1C=CC2C(=O)N(C)C(=O)C2N1N(c1ccccc1)c1ccccc1` (stereo not given): the composite z-score was determined as 0.799.
Under `C=CCC(OC(C)=O)[C@@H]1[C@@H](N(Cc2cc3ccccc3o2)C(=O)c2ccc(C)cc2)c2cc(OCCCO)ccc2N1C(=O)Cc1ccc(OC)cc1` (stereo not given in full) stands 0.924; under `COC(=O)C1=CC(CCCO)=CC(C2CC2)N(C)C=C1C(=O)OC` (stereo not given), -0.157.
Under `COc1cc2c(cc1OC)CN(C(=O)[C@@H]1[C@H]3C(=O)O[C@H](c4ccccc4)[C@H](c4ccccc4)N3[C@H](c3ccc(OCCO)cc3)[C@@]13C(=O)Nc1ccc(C#CC4(O)CCCCCC4)cc13)CC2` stands 1.41; under `COc1cc(OC)c(C(O)C2C=CC3C(=O)N(c4ccccc4)C(=O)C3N2Nc2ccccc2)cc1Br` (stereo not given), 0.461.
`COc1ccc([Si](C)(C)[C@@H]2[C@@H](CC(=O)N(CCO)Cc3ccccc3)O[C@]3(C(=O)N(Cc4cccc(N5C(=O)c6cccc7cccc5c67)c4)c4ccccc43)[C@H]2C)cc1`: the composite z-score was 1.1.
The molecule `COC(=O)c1c2oc(c1C(=O)OC)C(=O)N(C)Cc1cn(nn1)C[C@H](Cc1ccccc1)NC(=O)N[C@H](CO)CC2` returned a composite z-score of -0.0414.
For `O=C(CS)NCCCCCCNC(=O)[C@H]1C[C@H]2C(=O)N[C@@H](Cc3ccccc3)C(=O)N2[C@H]1c1ccc(O)cc1` the value was 1.22; for `O=C1C2C=CC(C(O)c3ccccc3)N(Nc3ccccc3F)C2C(=O)N1c1ccccc1` (stereo not given), -0.0118; for `CC(C)(C)N1CC=CC23O[C@@H]4C=CCOC(=O)[C@@H]4[C@H]2C(=O)N(CCCCCCO)[C@@H]3C1=O` (stereo not given in full), -1.42.
For `CCCCO[C@H]1C[C@H]2C(I)=C[C@@H]1C(=O)[C@]21CO1` the value was 0.145; for `C=CCOC(=O)[C@H]1[C@@H]2C(=O)O[C@@H](c3ccccc3)[C@@H](c3ccccc3)N2[C@@H](c2ccc(OCCOC(=O)[C@@H]3C[C@@H]4C(=O)N5CCC[C@H]5C(=O)N4[C@@H]3c3ccc(O)cc3)cc2)[C@]12C(=O)Nc1ccc(I)cc12`, 1.36; for `C=CCOC(=O)[C@H]1[C@@H]2C(=O)O[C@@H](c3ccccc3)[C@@H](c3ccccc3)N2[C@@H](c2ccc(OCCOC(=O)[C@H]3C[C@H]4C(=O)N[C@@H](CCCCNC(C)=O)C(=O)N4[C@H]3c3ccc(O)cc3)cc2)[C@]12C(=O)Nc1ccccc12`, 1.4.
Under `CCOc1cc(C(O)C2C=CC3C(=O)N(C)C(=O)C3N2Nc2ccccc2)ccc1O` (stereo not given) stands 0.0506; under `C#CCN([C@@H](Cc1ccc(O)cc1)C(=O)OC)[C@@H](/C=C/C1CC1)[C@H](O)Cc1ccccc1`, 0.814.
`O=c1n(-c2ccccc2)c(=O)n2n1CC(COc1ccccc1)=C([C@H](O)CCc1ccccc1)[C@@H]2CO` yielded a composite z-score of 0.415.
As to `CC(=O)NCCCC[C@@H]1NC(=O)[C@H]2C[C@@H](C(=O)NCCCC[N+](C)(C)C)[C@@H](c3cccc(OCCO)c3)N2C1=O`, the composite z-score stood at 1.47.
Regarding `CN1C(=O)C2C=CC(C(O)c3ccccn3)N(N(c3ccccc3)c3ccccc3)C2C1=O` (stereo not given), the composite z-score was determined as 0.82.
For `C[N+](C)(C)CCCCCCNC(=O)[C@H]1C[C@H]2C(=O)NCC(=O)N2[C@H]1c1ccc(O)cc1` the value was 1.37; for `CCCC[C@@H]1C[C@H]1[C@@H](NC(=O)c1cccs1)c1ccc(C(F)(F)F)cc1`, 0.301.
For `COc1ccc(CCN2C(=O)[C@@]3(Cc4ccccc42)c2ccccc2C(=O)N(Cc2ccccc2OC)[C@H]3c2ccc(CO)cc2)cc1` the value was -1.19.
In turn, `C[C@@H]1NC(=O)[C@@]23C(=O)N[C@@H](Cc4ccccc4)C2[C@H](C)[C@@]2(C)O[C@H]2C3/C=C/C/C=C\CNC(=O)[C@@H]2CCCN2C1=O` (stereo not given in full) yielded a composite z-score of 0.148.
For `C=C(/C(=C/C[C@H](OC(C)=O)c1cccc(OCCO)c1)c1cnc2ccccc2c1)C(C)C` the value was 1.36; for `[N-]=[N+]=NCc1ccccc1[C@H]1OC(c2ccc(OCCCO)cc2)=N[C@@]1(CCS(=O)(=O)c1ccccc1)C(=O)NCC(O)CO` (stereo not given in full), 1.36.
Under `Cc1cc(C)cc(N2C(=O)CSC2c2cccc([N+](=O)[O-])c2)c1` (stereo not given) stands 0.45.
Turning to `COCCOC(=O)N1C(=O)[C@@]2(c3cc(C#CC4(O)CCCCCC4)ccc31)[C@H](c1ccc(O)cc1)N1[C@H](c3ccccc3)[C@H](c3ccccc3)OC(=O)[C@H]1[C@@H]2C(=O)NC[C@H](O)c1ccccc1`, the composite z-score was 1.26.
For `COC(=O)c1cn(C[C@@H](Cc2ccccc2)NC(=O)N[C@H](CO)CCc2oc(C(C)=O)c(C(=O)OC)c2C(=O)OC)nn1` the value was 1.02; for `COC(=O)[C@@]1(Cc2ccccc2)[C@H]2c3cc(C(=O)N(C)C)n(Cc4c(CO)[nH]cc(C)c4=O)c3C[C@H]2CN1C(=O)c1ccccc1`, -0.0699; for `CC(=O)NCCCC[C@@H]1NC(=O)[C@@H]2C[C@H](C(=O)NCCCC[N+](C)(C)C)[C@H](c3ccc(O)cc3)N2C1=O`, 1.48.
For `COc1ccc([Si](C)(C)[C@@H]2[C@@H](CC(=O)N3Cc4ccccc4C[C@H]3CO)O[C@]3(C(=O)N(C)c4ccccc43)[C@H]2C)cc1` the value was 1.52; for `COCCOC(=O)N1C(=O)[C@@]2(c3cc(C#CC4=CCCCC4)ccc31)[C@H](C(N)=O)[C@H]1C(=O)O[C@H](c3ccccc3)[C@H](c3ccccc3)N1[C@@H]2c1ccccc1OCCO`, 1.31.
For `COC(=O)[C@@]1(Cc2ccc(OC)cc2)[C@@H]2C(=CC(=O)[C@H]2CC(=O)C(=O)N(C)C)CN1C(=O)c1ccccc1` the value was 0.433.
